About 13,000 (27%) of roughly 48,000 compounds showed an effect of 50% or more. The list shows a part of the results.

The test has as its system Wolbachia pipientis. The test can be described thus: Anti-Wolbachia Cell-Based Screen. The test is classed as functional. Also noted: scale not given: in the data most compounds retested in dose-response had high values. To be noted: 5 µM.
As for `CC(C)[C@H](NS(C)(=O)=O)C(=O)NCc1cc(-c2ccccc2)nn1C`, the “Percent Effect” value worked out at 107.7%.
On to `O=C(O)C1(Cc2cc(-c3ccccc3F)no2)CCOCC1`, for which the “Percent Effect” value is listed as 118.9%.
`O=C(NCCc1ccncc1)[C@H]1C[C@@H]2CCN(c3nncs3)C[C@H]2O1`: the “Percent Effect” value was 96.02%.
In the case of `COc1cc(C(=O)NCC2CCCO2)nc2c(C)cc(F)cc12` (stereo unspecified), the “Percent Effect” value stood at 102.3%.
The value for `NCCn1cc(C(=O)NCc2ccccc2-n2cccn2)nn1` was -2.966%; that for `Cc1nccn1CC1CCCN1S(=O)(=O)Cc1ccccc1` (stereo unspecified) was -11.24%; that for `Cc1cc(CN(C)C(=O)CN2CC3(CCNCC3)OC2=O)no1` was -10.43%.
On to `Cc1cccc(C(=O)N2CCCCC2c2ccc(CN(C)C)cc2)c1` (stereo unspecified), for which the “Percent Effect” value was 14.25%.
As for `CCNC(=O)CCC(=O)NC1(c2cccc(Br)c2)CC1`, the “Percent Effect” value is reported as -12.14%.
As to `CCOCc1nnc2n1CCN(Cc1c(C)noc1C)CC2.O=C(O)C(F)(F)F`, the “Percent Effect” value is given as -27.85%.
In the case of `CCC(O)CN(Cc1cccc(C(=O)N(C)C)c1)c1ccccc1` (stereo unspecified) it was 6.575%; in that of `Cc1cnn(C(C)C2CC2)c1NC(=O)c1ccco1` (stereo unspecified), -0.6057%.
As for `CSc1ccc(C(=O)N2CCCC(Nc3ccc(F)cc3)C2)cc1` (stereo unspecified), the “Percent Effect” value was -32.55%.
In the case of `CCn1cc(CN2CCCn3nc(CNC(=O)N(C)C)cc3C2)cn1` it was 15.22%; in that of `O=C(Cc1cccc(F)c1F)NC1COc2ccccc2C1=O` (stereo unspecified), 2.844%.
Turning to `O=C(O)Cn1ccc(=O)c2ccc(Cl)cc21`, the “Percent Effect” value worked out at 126.4%.
Consider `NC(=O)CN1CCCN(C(=O)c2ccn(-c3ccccc3)n2)CC1`, for which the “Percent Effect” value stood at -8.836%.
In the case of `Cn1ncc(N2CCC(CNC3CC(C)(C)CC(C)(C)C3)C2)cc1=O` (stereo unspecified) it was 8.981%; in that of `Cn1cnnc1S(=O)(=O)Cc1cc(Cl)c2c(c1)OCO2`, -6.914%; in that of `CC1CCCN1Cc1cccc(C(=O)Nc2ccc3[nH]c(=O)oc3c2)c1` (stereo unspecified), 1.459%.
Consider `N#Cc1ccc(CS(=O)(=O)NC(=O)c2ccc(C#N)cc2)cc1`, for which the “Percent Effect” value was determined as 0.6106%.
On to `COC1CCN(C(=O)Nc2ccccc2)CC(=O)N(C)c2ccccc21` (stereo unspecified), for which the “Percent Effect” value is 112.2%.
In the case of `NCCc1c(-c2ccccc2)[nH][nH]c1=O.O=C(O)C(=O)O`, the “Percent Effect” value was 104.8%.
The value for `CN(C)S(=O)(=O)c1ccc(CN2CCCC2c2ccc[nH]2)o1` (stereo unspecified) was -2.919%; that for `CCCc1nc(CNc2cccc(C(=O)N3CCCC(O)C3)c2)no1` (stereo unspecified) was 1.271%.
As for `COc1ncc(-c2c(C#N)c(N)nc3c2CCc2[nH]ccc2-3)cn1`, the “Percent Effect” value turned out to be -13.65%.
In the case of `CCN(Cc1ccc(CN(C)C)cc1)C(=O)c1ccncc1O`, the “Percent Effect” value is 4.477%.
As for `O=C(O)C(F)(F)F.c1csc(CN2C[C@H](OCC3CC3)[C@H]3COC[C@H]32)n1`, the “Percent Effect” value turned out to be 114.6%.
Take `Cc1nc(CN(C)C2CCN(CCn3cc(C#N)cn3)C2)no1` (stereo unspecified): the “Percent Effect” value is recorded as 105.6%.
The value for `Cc1cc(CN(C)C(=O)C2CCS(=O)(=O)C2)no1` (stereo unspecified) was 3.983%.
With `Cc1nc(CCNc2ccc(-c3nc(C)c(C)c(=O)[nH]3)cn2)cs1`, the “Percent Effect” value is recorded as 1.722%.
For the compound `CO[C@H]1C[C@@H](O)C12CCN(C(=O)c1cccc(CCC(C)(C)O)c1)CC2`, the “Percent Effect” value was -1.029%.
Consider `COc1ccc(OCCCN2CCOC(Cn3cccn3)C2)cc1` (stereo unspecified), for which the “Percent Effect” value worked out at 1.876%.
For `Cc1cc(CN(C)C(=O)NCc2ccccn2)no1`, the “Percent Effect” value is reported as 9.808%.
Regarding `COCCN(C)C[C@@H]1CN(c2nnc(C(C)C)s2)C[C@@H]1CO`, the “Percent Effect” value was 6.543%.
Regarding `Cn1nccc1C1CCN(CC(O)c2cccc(F)c2)CC1` (stereo unspecified), the “Percent Effect” value turned out to be -0.7122%.
For `CC(NCc1cnc(C2CCC2)s1)c1ccc(-n2cncn2)cc1` (stereo unspecified), the “Percent Effect” value was determined as -68.33%.
Consider `CC(C)c1nccn1C(C)C(=O)NC1CCN(S(C)(=O)=O)CC1` (stereo unspecified), for which the “Percent Effect” value was -4.449%.
On to `c1cc(CNCc2ccnc(N3CCOCC3)c2)c2c(c1)OCCCO2`, for which the “Percent Effect” value is on record as 13.14%.
Consider `CCCC(=O)NCCc1nc2cc(-c3ccc(OC)cc3)ncn2n1`, for which the “Percent Effect” value was determined as 102.6%.
As to `CN(C(=O)CCc1ccncc1)C1CCCN(CCc2ccccc2)C1` (stereo unspecified), the “Percent Effect” value is given as -4.229%.
`CCc1nc(C)c(C(C)N(C)CCc2ccccn2)s1` (stereo unspecified): the “Percent Effect” value is 10.86%.
Consider `Cc1ccccc1C(=O)N1C[C@@H]2[C@@H](CN(C)CCc3ccccn3)[C@@H]2C1`, for which the “Percent Effect” value is -8.245%.
In the case of `COCCc1noc(CN(C)C(=O)C2COc3ccccc3C2)n1` (stereo unspecified) it was -1.856%.
Consider `COc1cc(CN2CCN(CC3CC3)[C@@H]3CS(=O)(=O)C[C@@H]32)cc(OC)c1`, for which the “Percent Effect” value came out at -1.299%.
Take `CC(C)c1noc(C(C)N2CCN(CCN3CCCC3=O)CC2)n1` (stereo unspecified): the “Percent Effect” value is reported as -2.358%.
The value for `Cc1cnc(CN2CCC(N(C)Cc3nnc(C)n3C)C2)cn1` (stereo unspecified) was 0.1518%.
The value for `CN(C)C[C@@H]1C[C@@H]2CN(Cc3nccn3C)CC[C@@H]2N1CC1CC1` was 107.7%; that for `NC(=O)C1CCCN(S(=O)(=O)c2cnn(-c3ccccc3)c2)C1` (stereo unspecified) was 5.842%.
The value for `Cc1noc(C)c1CN(C)C(=O)C1(NS(C)(=O)=O)CCCCC1` was -10.96%.
Regarding `Cc1ccccc1C(C(=O)N(Cc1cnn(C)c1)CC(C)C)N(C)C` (stereo unspecified), the “Percent Effect” value is given as -6.978%.
With `Cc1cc(F)ccc1CNCCn1cccn1`, the “Percent Effect” value is -2.042%.
Turning to `O=C(CCCc1ccccn1)N1CCSC2(CCCCC2)C1`, the “Percent Effect” value was -12.36%.
Regarding `CNc1nccnc1C1CN(Cc2ccc(OCC(=O)O)cc2)CCO1` (stereo unspecified), the “Percent Effect” value was determined as 142.7%.
In the case of `Cc1cc(N2CCCN(C(=O)Cc3cccnc3)CC2)ccn1` it was -24.68%.
With `Cc1nnsc1C(=O)NCc1cccnc1N(C)C`, the “Percent Effect” value was -2.409%.
On to `Cc1cnn(CC2CN(Cc3nc(C)c(C)o3)CCO2)c1` (stereo unspecified), for which the “Percent Effect” value turned out to be 94.42%.
`COCC1CN(C(=O)Nc2cc(Br)ccc2F)CCO1` (stereo unspecified): the “Percent Effect” value is given as -0.1525%.
Regarding `CC(=O)c1ccc(N2CCN(C(=O)NCc3cc[nH]n3)CC2)cc1`, the “Percent Effect” value is 106.6%.
Take `COc1ccc(F)c(CNC2CCCc3nc(N(C)C)ncc32)c1` (stereo unspecified): the “Percent Effect” value came to 96.62%.
As for `Nc1nc(C2CCN(C(=O)c3cnccn3)CC2)cs1`, the “Percent Effect” value was determined as 113.4%.
For the compound `Cc1ccccc1CC(=O)NCCNc1nccc(C(F)(F)F)n1`, the “Percent Effect” value amounted to -4.75%.
With `Cn1ccnc1-c1ccccc1C(=O)N1CCc2c(nc(N)[nH]c2=O)C1`, the “Percent Effect” value is listed as 1.911%.
For the compound `NC(=O)Nc1cc(Br)cnc1OCC(F)(F)F`, the “Percent Effect” value is recorded as 3.483%.
In the case of `Cc1cc(CN(C)Cc2csc(-c3cccs3)n2)n[nH]1`, the “Percent Effect” value came out at -0.07399%.
With `COc1ncc(NS(=O)(=O)c2cccc(C)c2)c(OC)n1`, the “Percent Effect” value is listed as 20.6%.

(Values after ChEMBL document CHEMBL3988442, “University of Dundee, Small-Polar-MMV Screening Library” (2021).)
